Experimental findings from PubChem BioAssay (NCATS) are described below.

SMILES strings stand for the structures. Records with an inconclusive call do not appear. A number with no mark means an inactive call. The source made the active and inactive calls. Calls follow the shape of the dose curve; as a rule, active = well fitted curve in the direction sought with a large enough effect; inconclusive = small, poorly fitted or top-dose-only effect, or another doubt; inactive = no such curve, though single readings can be large; an effect the other way counts as inactive or inconclusive.

Experiment [1] concerns the target Rap guanine nucleotide exchange factor 3 (Homo sapiens) (UniProt O95398). As to the kind of experiment: Confirmatory qHTS for agonist of cAMP-regulated guanine nucleotide exchange factor 3 (EPAC1) (AID 1645881).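 Also: EPAC1 catalysed release of BODIPY-GDP from Rap1B seen as fluorescence loss; 100% = effect of cAMP agonist control; nearly all actives have a fitted effect of over 75% in size.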
Experiment [2] concerns the target Rap guanine nucleotide exchange factor 4 (Homo sapiens) (UniProt Q8WZA2). As to the kind of experiment: Confirmatory qHTS for agonist of cAMP-regulated guanine nucleotide exchange factor 4 (EPAC2) (AID 1645884).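 Also: nucleotide exchange releases bodipy-GDP from Rap1 and this lowers its fluorescence; % is scaled to controls: 0 for no effect and ±100 for the full control effect; nearly all actives have a fitted effect of over 65% in size.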
Experiment [3] shares this target. Kind of experiment: Confirmatory qHTS for antagonist of cAMP-regulated guanine nucleotide exchange factor 4 (EPAC2) (AID 1645885). Also: nearly all actives have a fitted effect of over 25% in size. Also: potency is read from the fitted curve at half-maximal effect. As to activity change, negative = inhibition: % is scaled to controls: 0 for no effect and ±100 for the full control effect.
For experiment [4], the target named is Rap guanine nucleotide exchange factor 3 (Homo sapiens) (UniProt O95398). As to the kind of experiment: Counterscreen qHTS for antagonist of cAMP-regulated guanine nucleotide exchange factor 3 (EPAC1) (AID 1645888).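 Also: fluorescence loss as bound BODIPY-GDP is released from Rap1B; % of control where 0% means no effect.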 In a few lines: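 Rap1B–BODIPY-GDP (250 nM) with 50 uM GDP; compounds pin-transferred to 9.74 nM–152 uM final (activator) or from 7.32 nM upwards (inhibitor). Fluorescence Ex/Em 480/540 nm read at 5 and 30 min, then after adding cAMP or buffer, at room temperature.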
Chain of Rap guanine nucleotide exchange factor 3 (Homo sapiens) (O95398 whole entry, looked up): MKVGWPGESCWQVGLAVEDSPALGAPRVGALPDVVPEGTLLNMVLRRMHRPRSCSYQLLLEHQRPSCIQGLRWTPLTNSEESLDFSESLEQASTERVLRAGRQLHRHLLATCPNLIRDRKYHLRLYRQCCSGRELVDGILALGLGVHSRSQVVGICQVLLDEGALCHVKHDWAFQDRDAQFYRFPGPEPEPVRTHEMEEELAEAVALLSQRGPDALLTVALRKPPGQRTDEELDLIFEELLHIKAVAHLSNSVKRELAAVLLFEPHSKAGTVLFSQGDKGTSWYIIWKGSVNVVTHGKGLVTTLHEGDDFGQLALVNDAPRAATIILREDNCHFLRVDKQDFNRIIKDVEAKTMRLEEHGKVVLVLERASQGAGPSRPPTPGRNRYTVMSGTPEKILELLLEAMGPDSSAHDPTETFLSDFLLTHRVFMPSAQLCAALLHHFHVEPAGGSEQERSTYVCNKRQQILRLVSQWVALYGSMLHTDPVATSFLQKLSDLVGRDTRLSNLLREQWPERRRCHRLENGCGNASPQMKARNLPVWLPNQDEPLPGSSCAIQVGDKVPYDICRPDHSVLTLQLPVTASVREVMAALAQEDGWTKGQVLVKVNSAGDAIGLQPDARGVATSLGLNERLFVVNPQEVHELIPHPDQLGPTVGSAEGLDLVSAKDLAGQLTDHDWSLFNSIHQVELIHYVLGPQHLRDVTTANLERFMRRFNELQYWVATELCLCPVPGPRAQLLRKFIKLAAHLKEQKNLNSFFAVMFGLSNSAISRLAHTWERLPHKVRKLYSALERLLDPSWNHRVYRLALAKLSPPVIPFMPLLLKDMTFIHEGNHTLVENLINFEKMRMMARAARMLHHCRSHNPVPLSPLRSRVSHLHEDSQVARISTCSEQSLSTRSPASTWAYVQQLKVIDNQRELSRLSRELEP

Chain of Rap guanine nucleotide exchange factor 4 (Homo sapiens) (Q8WZA2 whole entry, looked up): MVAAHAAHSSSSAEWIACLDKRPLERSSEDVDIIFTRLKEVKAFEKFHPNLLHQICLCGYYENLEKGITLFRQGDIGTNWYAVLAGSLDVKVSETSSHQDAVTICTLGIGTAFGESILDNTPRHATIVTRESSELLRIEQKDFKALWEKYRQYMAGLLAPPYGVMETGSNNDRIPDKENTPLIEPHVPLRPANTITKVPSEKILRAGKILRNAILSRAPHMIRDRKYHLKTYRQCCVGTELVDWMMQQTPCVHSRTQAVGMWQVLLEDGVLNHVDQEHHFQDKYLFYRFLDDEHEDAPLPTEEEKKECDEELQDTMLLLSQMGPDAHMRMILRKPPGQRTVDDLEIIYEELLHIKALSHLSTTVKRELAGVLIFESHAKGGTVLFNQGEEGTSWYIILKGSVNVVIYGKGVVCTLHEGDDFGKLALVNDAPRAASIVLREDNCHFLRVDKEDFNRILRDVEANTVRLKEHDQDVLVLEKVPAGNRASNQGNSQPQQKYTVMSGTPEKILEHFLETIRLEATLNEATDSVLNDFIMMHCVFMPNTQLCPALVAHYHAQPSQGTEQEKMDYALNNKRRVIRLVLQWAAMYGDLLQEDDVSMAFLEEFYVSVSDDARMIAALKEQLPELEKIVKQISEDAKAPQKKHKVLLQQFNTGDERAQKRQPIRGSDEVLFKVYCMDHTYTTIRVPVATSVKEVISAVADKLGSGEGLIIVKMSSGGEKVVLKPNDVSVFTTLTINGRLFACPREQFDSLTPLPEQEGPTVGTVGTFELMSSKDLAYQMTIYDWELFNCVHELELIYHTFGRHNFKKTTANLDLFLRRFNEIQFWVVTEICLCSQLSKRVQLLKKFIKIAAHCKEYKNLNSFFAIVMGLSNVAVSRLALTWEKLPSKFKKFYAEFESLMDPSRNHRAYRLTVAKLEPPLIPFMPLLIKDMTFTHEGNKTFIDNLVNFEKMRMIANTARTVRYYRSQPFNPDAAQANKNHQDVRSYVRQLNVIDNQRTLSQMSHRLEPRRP

For `O=S1(=O)CCOC[C@H](CC2CCCCC2)N1Cc1cccc(C(F)(F)F)c1`, the Potency entry in experiment [1] and in experiment [3] was “inactive” throughout. For the same molecule, the activation in experiment [2] is 4.69% [at 17.1 µM, percent relative to cAMP agonist control].
With `C[C@@H]1CN([C@@H](C)CO)C(=O)c2ccccc2-c2ccccc2CO[C@@H]1CN(C)S(=O)(=O)c1ccc(C(F)(F)F)cc1`, the Potency result in experiment [1] and in experiment [3] was “inactive” in each case. In addition, the activation in experiment [2] is 1.26% [at 17.1 µM, percent relative to cAMP agonist control].
As for `O=C1NC[C@@H](Cc2cccc3ccccc23)N(CCc2cc(C(F)(F)F)cc(C(F)(F)F)c2)C1=O`, the Potency entry in experiment [1], in experiment [2] and in experiment [3] was “inactive” in each case.
`C=CC(C)N1C(=O)S/C(=C\c2ccc(N3CCOCC3)cc2C)C1=O` (centres undefined): the Potency entry in experiment [1] and in experiment [2] was “inactive” in each case. Also, the Potency in experiment [3] was 84.9 µM (active).
For `O=C1CCC[C@@H]2CC(N(Cc3cc4ccccc4s3)c3ccccc3)C[C@@H]3CCN1[C@H]23` (some centres undefined), the Potency entry in experiment [1], in experiment [2] and in experiment [3] was “inactive” each time.
Consider `CC(NS(=O)(=O)OCC(Cl)(Cl)Cl)c1ccc(C(C)(C)C)cc1` (centres undefined), for which the Potency entry in experiment [1] and in experiment [3] was “inactive” in each case. Moreover, in experiment [2], the activation was 4.78% [at 17.1 µM, percent relative to cAMP agonist control].
For `COn1c2c(c3c4nonc4ccc31)CCCC2`, the Potency entry in experiment [1], in experiment [2] and in experiment [3] was “inactive” each time.
For `Cc1ccc(NCc2nc3ccccc3n2CCOc2ccccc2)cc1`, the Potency entry in experiment [1], in experiment [2] and in experiment [3] was “inactive” in each case.
On to `C#CCN(Cc1nc(N2CCOCC2)c2ccc(Cl)cc2n1)Cc1ccco1`, for which the Potency entry in experiment [1] and in experiment [2] was “inactive” each time. Moreover, the Potency in experiment [3] is 17.5 µM (active).
Turning to `COC(=O)c1ccccc1NC(=S)NC(=O)c1ccc(C)cc1`, the Potency result in experiment [1] and in experiment [3] was “inactive” in each case. Besides, in experiment [2], the activation was 2.96% [at 17.1 µM, percent relative to cAMP agonist control].
With `CN(C)c1ccc(/C=C/c2cc[n+](C)c3ccccc23)cc1`, the Potency entry in experiment [1] and in experiment [2] was “inactive” in each case. In experiment [3], the Potency is 49.4 µM (active).
In the case of `COc1ccccc1N1CSC2=C(C#N)C(c3ccc(SC)cc3)CC(=O)N2C1` (centres undefined), the Potency entry in experiment [1] and in experiment [3] was “inactive” throughout. Further, the activation in experiment [2] was 7.57% [at 17.1 µM, percent relative to cAMP agonist control].
Take `COc1cc(C2CC(=O)Oc3cc(C)c(Br)c(C)c32)cc(OC)c1OC` (centres undefined): the Potency entry in experiment [1] and in experiment [3] was “inactive” each time. The activation in experiment [2] is 16.3% [at 17.1 µM, percent relative to cAMP agonist control].
As for `NC(=O)c1c(NC(=O)CSc2nnc(-c3ccco3)n2N)sc2c1CCCC2`, the Potency entry in experiment [1], in experiment [2] and in experiment [3] was “inactive” throughout.
As to `COc1cc(S(=O)(=O)NC2CCCCC2C)ccc1Cl` (centres undefined), the Potency result in experiment [1], in experiment [2] and in experiment [3] was “inactive” each time.
As to `O=C1c2cccc3cc([N+](=O)[O-])cc(c23)C(=O)N1/N=C/c1ccc(O)cc1O`, the Potency entry in experiment [1], in experiment [2] and in experiment [3] was “inactive” throughout.
In the case of `O=C(Nc1cc(Cl)cc(Cl)c1)c1ccc(F)c(S(=O)(=O)NC2CCCC2)c1`, the Potency entry in experiment [1] and in experiment [2] was “inactive” each time. Further, the outcome in experiment [3] is “inactive [at 12.7 µM]”.
For `O=C(c1[nH]c(C(F)(F)F)nc1-c1ccccc1)N1CCC(C(O)(c2ccccc2)c2ccccc2)CC1`, the Potency result in experiment [1], in experiment [2] and in experiment [3] was “inactive” throughout.
As to `COC(=O)c1c(NC(=O)COC(=O)c2ccc(NC(=O)CC#N)cc2)sc2c1CCCCC2`, the Potency entry in experiment [1], in experiment [2] and in experiment [3] was “inactive” each time.
Turning to `COc1ccc(C2CC(=O)c3c(O)cc(O)cc3O2)c(CC=C(C)C)c1OC` (centres undefined), the Potency result in experiment [1] and in experiment [2] was “inactive” each time. Further, the Potency in experiment [3] is 67.5 µM (active).
As to `CN(C)S(=O)(=O)N(CC(=O)NCCSc1ccc(Cl)cc1)c1ccccc1`, the Potency entry in experiment [1], in experiment [2] and in experiment [3] was “inactive” throughout.
With `COc1cc(/C=C2\SC(=S)N(CCCCC(=O)O)C2=O)ccc1OS(=O)(=O)c1ccc(C)cc1`, the Potency entry in experiment [1] and in experiment [3] was “inactive” throughout. Also, the activation in experiment [2] is -4.35% [at 17.1 µM, percent relative to cAMP agonist control]. Also, the activity change, negative = inhibition in experiment [4] is -18.6% [at 30.8 µM].
`Cc1ccc(Cn2ccnc2SCC(=O)Nc2ccc3c(c2)OCO3)cc1`: the Potency result in experiment [1], in experiment [2], in experiment [3] and in experiment [4] was “inactive” each time.
On to `CC(C)CNc1ncnc2onc(-c3ccc(Cl)cc3)c12`, for which the Potency result in experiment [1], in experiment [2], in experiment [3] and in experiment [4] was “inactive” throughout.
As to `O=C(O)c1ccc(-c2nc(-c3ccc(Cl)cc3Cl)cs2)cc1`, the Potency entry in experiment [1] and in experiment [3] was “inactive” in each case. In addition, in experiment [2], the activation was 10.1% [at 17.1 µM, percent relative to cAMP agonist control]. For the same molecule, the activity change, negative = inhibition in experiment [4] is -4.87% [at 30.8 µM].
Take `Clc1ccc(-c2nnc(-c3ccco3)nc2N2CCCCC2)cc1`: the Potency result in experiment [1] and in experiment [3] was “inactive” throughout. The activation in experiment [2] is 3.88% [at 17.1 µM, percent relative to cAMP agonist control]. In addition, in experiment [4], the activity change, negative = inhibition is 13.5% [at 30.8 µM].
Turning to `COc1ccc(OC)c(-n2c(SC)nnc2-c2c[nH]c3ccccc23)c1`, the Potency result in experiment [1], in experiment [2], in experiment [3] and in experiment [4] was “inactive” each time.
For `CCc1ccc2c(c1)NC(=O)C2(C)Cc1ccc(Cl)s1` (centres undefined), the Potency entry in experiment [1] and in experiment [3] was “inactive” each time. For the same molecule, in experiment [2], the activation was 0.147% [at 17.1 µM, percent relative to cAMP agonist control]. In addition, the activity change, negative = inhibition in experiment [4] was -21.9% [at 30.8 µM].
For `Cc1[nH]n(-c2ccccc2)c(=O)c1C=Nc1ccc(S(=O)(=O)N=C(N)N)cc1`, the Potency result in experiment [1], in experiment [2], in experiment [3] and in experiment [4] was “inactive” each time.
With `COc1ccc(-c2cc(C(F)(F)F)c3c(n2)sc2c(O)cc(=O)[nH]c23)c(OC)c1`, the Potency result in experiment [1], in experiment [2], in experiment [3] and in experiment [4] was “inactive” each time.
